# Screens as filed in PubChem BioAssay.
# ANO1 block: TMEM16A chloride channel inhibitors, primary screen, cell-based, HTS; Anoctamin-1 (Mus musculus), Q8BHY3; HEK293 TMEM16A/YFP iodide influx fluorescence, ionomycin; normalized B-score (activity score, 25-100; higher = stronger inhibition) at 10 µM; hit rate 1.2% among 310,000;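 active = ratio plate-corrected score three or more library SD toward inhibition, starting fluorescence score within five deviations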;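 also: score derived from kinetic fluorescence span divided by baseline fluorescence per well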
# KCNK9 inh: KCNK9 potassium channel inhibitors, primary screen, HEK293 cells, thallium flux. AID 488922, 2010. FluxOR thallium flux fluorescence; stronger effect = lower value. Potassium channel subfamily K member 9 (Homo sapiens), Q9NPC2. B-score at 10 µM. hit rate 1.2% among 310,000;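 active = ratio B-score over 3 SD below the library mean, with starting fluorescence within 5 SD of its mean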;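 also: negative B-score means less thallium flux so channel inhibition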
# Target sequence (Q9NPC2 whole entry, looked up): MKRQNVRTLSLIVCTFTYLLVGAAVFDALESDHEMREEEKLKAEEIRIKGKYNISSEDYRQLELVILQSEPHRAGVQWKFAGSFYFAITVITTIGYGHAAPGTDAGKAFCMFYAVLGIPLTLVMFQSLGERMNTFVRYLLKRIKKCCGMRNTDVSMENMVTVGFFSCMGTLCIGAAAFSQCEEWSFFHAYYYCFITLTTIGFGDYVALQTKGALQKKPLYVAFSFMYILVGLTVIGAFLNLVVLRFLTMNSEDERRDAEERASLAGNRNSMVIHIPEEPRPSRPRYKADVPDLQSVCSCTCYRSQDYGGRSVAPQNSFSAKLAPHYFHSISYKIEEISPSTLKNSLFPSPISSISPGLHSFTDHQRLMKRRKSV
# Kir21 block: inhibitors of mouse Kir2.1 inward-rectifier potassium channel. hit rate 0.85% among 310,000. HEK293-Kir2.1, FluxOR thallium flux fluorescence; stronger effect = lower value. B-score at 10 µM;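 active = fluorescence ratio B-score at or below minus 3 SD of library scores, with starting-brightness B-score within 2 SD, cut at about -4.2 in these data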;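 also: channel flux triggered by added potassium and thallium sulfate stimulus; B-score of peak minus minimum fluorescence over baseline after thallium stimulus; more negative B-score means stronger Kir2.1 block with less thallium influx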
# ANO1 activ: TMEM16A chloride channel activators or potentiators, primary screen, cell-based, HTS; Anoctamin-1 (Mus musculus), Q8BHY3; HEK293 TMEM16A/YFP-H148Q/I152L, iodide quench fluorescence; stronger effect = lower value; B-score at 10 µM; hit rate 0.3% among 340,000; AID 623877, 2012;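 active = fluorescence-ratio B-score plate-corrected deviation score at least 3 library SD below zero, with starting fluorescence score within 5 deviations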;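 also: channel opened by trigger with iodide after compound preincubation; score built on the fluorescence ratio of max minus min over baseline; more negative score means more quench and so TMEM16A activation or potentiation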
# KCNK3 block: human KCNK3 channel inhibitors, primary screen, CHO cells, FluxOR thallium flux, B-score; Potassium channel subfamily K member 3 (Homo sapiens), O14649; FluxOR fluorescence; stronger effect = lower value; B-score at 10 µM; hit rate 0.84% among 340,000; AID 602410, 2012;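 active = B-score under library mean minus 4 SD, starting fluorescence ratio at most library mean plus 5 SD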;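 also: more negative B-score means stronger inhibition of thallium flux through KCNK3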
# Target sequence (O14649 whole entry, looked up): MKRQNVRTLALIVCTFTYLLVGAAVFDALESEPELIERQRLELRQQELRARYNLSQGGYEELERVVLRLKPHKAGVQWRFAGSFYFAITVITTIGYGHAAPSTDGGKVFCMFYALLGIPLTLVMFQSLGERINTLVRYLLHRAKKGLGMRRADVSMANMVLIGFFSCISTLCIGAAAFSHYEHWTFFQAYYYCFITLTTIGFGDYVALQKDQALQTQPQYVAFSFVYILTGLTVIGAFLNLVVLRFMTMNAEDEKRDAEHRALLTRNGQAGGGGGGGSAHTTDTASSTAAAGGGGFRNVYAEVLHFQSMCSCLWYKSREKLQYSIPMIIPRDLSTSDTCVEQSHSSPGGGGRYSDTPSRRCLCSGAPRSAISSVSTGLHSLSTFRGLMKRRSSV
# TMEM16A reconf: TMEM16A chloride channel inhibitors, confirmation, cell-based, re-confirmation. shares compounds with ANO1 block. HEK293 TMEM16A/YFP-H148Q, iodide quench fluorescence; ionomycin added to raise cell calcium. inhibition, % at 10 µM. hit rate 39% among 2,300. AID 652189, 2013;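 active = mean duplicate percent inhibition, scaled so buffer wells are 0 and the reference blocker 100, over three buffer SD above buffer mean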
# HEK293 Ca mobil: calcium mobilization in TMEM16A/YFP HEK293 cells, confirmation, counter-screen for TMEM16A inhibitor project; shares compounds with ANO1 block; Fluo4 calcium mobilization; calcium response (% of ionomycin), % at 10 µM; hit rate 2% among 2,300; AID 652231, 2013;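 active = duplicate-averaged calcium signal over 20% of the ionomycin maximum, relative to buffer baseline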;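 also: each well's signal is peak minus trough fluorescence divided by its pre-addition baseline; 0% = buffer wells and 100% = ionomycin wells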
# YFP-HEK293 quench: iodide YFP quench changes in parental YFP-HEK293, counter-screen for TMEM16A inhibitor project, cell-based. shares compounds with ANO1 block. ionomycin. YFP ratio F(max-min)/F0 at 10 µM. 2,300 tested, under 10 active. AID 652233, 2013;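 active = yellow fluorescent protein signal ratio exceeding the buffer control mean by over 5 SD of those controls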;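 also: ratio is mean of duplicate wells from kinetic YFP trace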
# ClC-1 rat inh: ClC-1 chloride channel inhibition, selectivity assay for TMEM16A inhibitor project, cell-based, voltage-dependent ClC-1 | CHO ClC-1-YFP, iodide influx fluorescence quench; iodide control reads 0, buffer control 100 | ratio percent, % at 10 µM | shares compounds with ANO1 block | 2,300 tested, under 10 active | AID 652236, 2013;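 active = duplicate-mean ratio percent above the mean of iodide-only control wells, which defines zero, plus 5 of their SD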;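 also: higher percent means stronger block of ClC-1 iodide influx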
# KCNK3 inh conf: retest of human KCNK3 channel inhibitors, confirmation, CHO cells, FluxOR thallium flux, triplicate; shares compounds with KCNK3 block; FluxOR fluorescence; 0% buffer, 100% carvedilol maximal block; ratio percent of control, % at 10 µM; hit rate 99% among 2,400;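 active = ratio percent of control, averaged over triplicates, above buffer control mean plus 5 SD, cut at about 64% in these data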;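 also: ratio is the fluorescence rise from min to max over baseline after thallium stimulus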
# KCNK3 uninduced: thallium flux inhibition in non-induced cells, primary screen, counter-screen for KCNK3 inhibitor project, cell-based, non-induced KCNK3 line, FluxOR thallium, triplicate; shares compounds with KCNK3 block; non-induced KCNK3 parental cells; stronger effect = lower value; thallium flux ratio (lower = more inhibition) at 10 µM; hit rate 40% among 2,400;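 active = thallium flux ratio, averaged over three wells, more than 5 SD below the buffer control mean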;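 also: host cells are CHO cells without KCNK3 induction; ratio is peak minus trough fluorescence over baseline then normalized to buffer controls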
# Active calls of the source: *; i = inactive; . = no result given. Most compounds without a hit are left out; they make up all but 3.5% or so of the library.
SMILES,ANO1 block,KCNK9 inh,Kir21 block,ANO1 activ,KCNK3 block,TMEM16A reconf,HEK293 Ca mobil,YFP-HEK293 quench,ClC-1 rat inh,KCNK3 inh conf,KCNK3 uninduced
Cc1cc(C)c(S(=O)(=O)N2CCC(C(=O)NCc3ccncc3)CC2)c(C)c1,i,i,-0.2,i,i,.,.,.,.,.,.
Nc1nonc1C(=O)NCCNCc1ccccc1OCc1ccccc1F,i,i,-0.39,i,i,.,.,.,.,.,.
COc1ccc(OC)c(/C=C2/Sc3ccccc3C2=O)c1,i,-7.17*,-0.1,i,-10.5*,i,i,-1.11,5.5,109.7*,0.117*
NC1=NC(=O)C(c2ccccc2)(c2ccccc2)S1,.,.,.,i,i,.,.,.,.,.,.
CCOC(=O)c1cnc2ccc(OC)cc2c1Nc1ccc2c(c1)OCCO2,100*,i,0.83,i,-12.2*,i,i,-1.14,-13.5,135.0*,0.156*
CCCN1CCc2c(sc(NC(=O)c3ccc(S(=O)(=O)N(C)c4ccccc4)cc3)c2C(=O)NC)C1,i,i,-0.14,i,-8.99*,23.5%*,i,-0.774,3.5,171.3*,0.0547*
COCCn1c(C)cc(C(=O)CSc2nc(C)cc(C)c2C#N)c1C,i,i,0.51,i,i,.,.,.,.,.,.
CCN(CC)c1ccc2cc(S(=O)(=O)c3ccc(Cl)cc3)c(=O)oc2c1,i,i,-1.57,i,i,i,i,-0.171,14.5,.,.
O=C(CNCc1ccccc1Cl)Nc1ccccc1N1CCCCC1,25*,i,-0.36,i,-8.95*,i,i,-1.13,-8.0,113.7*,0.151*
COc1ccccc1NC(=O)c1cc2cc(Br)ccc2cc1O,100*,i,1.74,i,-8.76*,76.0%*,i,-0.892,-15.0,135.0*,0.105*
O=C(Nc1ccc(Cl)c(Cl)c1)c1csc(-c2ccccc2)n1,i,i,0.37,i,i,.,.,.,.,.,.
CCOC(=O)c1c(NC(=O)CSc2nnc(-c3ccccc3)o2)sc(C(C)=O)c1C,i,i,-0.02,i,i,.,.,.,.,.,.
O=C(COc1c(Cl)cccc1Cl)Nc1ccccc1N1CCCC1,25*,i,0.12,i,-9.11*,i,i,-1.29,-15.5,120.7*,0.132*
COc1ccc(C(=O)NNC(=O)c2ccc(C(C)(C)C)cc2)cc1,i,i,0.51,i,i,.,.,.,.,.,.
CCOC(=O)c1cnc(-n2nc(C)cc2C)nc1NC1CCCC1,25*,i,-0.06,i,-9.39*,54.5%*,i,-0.953,-38.5,131.0*,0.107*
CCOC(=O)CCSc1nc(C(C)(C)C)cc(C(F)(F)F)c1C#N,100*,i,0,i,-8.86*,i,i,-1.19,-5.5,131.0*,0.127*
Cc1ccc(-c2onc(C)c2C)cc1S(=O)(=O)N1CCOc2ccccc21,100*,i,1.9,i,-9.81*,i,i,-1.18,-6.5,126.0*,0.146*
N#C/C(=C(/O)c1ccc(Cl)c([N+](=O)[O-])c1)c1nc2ccccc2[nH]1,i,i,-1.69,i,i,.,.,.,.,.,.
O=C(OCc1ccccn1)c1ccc(COc2ccc3ccccc3c2)o1,25*,-7.01*,0.05,i,-10.4*,32.5%*,i,-1.09,-2.0,122.3*,0.146*
COc1ccc(OC)c(NC(=O)CSc2ccc3ccccc3c2)c1,100*,i,-1.17,i,-10.9*,i,i,-1.06,-13.0,117.7*,i
O=[N+]([O-])c1ccc(N2CCN(C(=S)NC3CCCCC3)CC2)cc1,25*,i,0.06,i,-8.84*,i,i,-0.991,-21.0,104.3*,i
CN(CC(=O)Nc1cccc(S(=O)(=O)N2CCOCC2)c1)CC(=O)Nc1ccc(Cl)c(C(F)(F)F)c1,25*,i,-0.39,i,-11.5*,i,i,-1.31,-9.5,119.7*,0.136*
O=C(NCC(=O)N(c1cccnc1)C(C(=O)NC1CCCC1)c1ccccc1F)c1ccco1 (stereo not drawn),i,i,0.7,i,i,.,.,.,.,.,.
Cc1ccc(-n2c(C)cc(/C=C3\SC(=O)NC3=O)c2C)cc1,i,i,0.03,i,i,.,.,.,.,.,.
COc1ccc(N2CCN(C3CC(=O)N(Cc4ccccc4)C3=O)CC2)cc1 (stereo not drawn),i,i,0.73,i,i,.,.,.,.,.,.
SMILES,ANO1 block,KCNK9 inh,Kir21 block,ANO1 activ,KCNK3 block,TMEM16A reconf,HEK293 Ca mobil,YFP-HEK293 quench,ClC-1 rat inh,KCNK3 inh conf,KCNK3 uninduced
COc1cccc(C(=O)NN2CCOCC2)c1,i,i,-1.57,i,i,.,.,.,.,.,.
CCOC(=O)N1CCN(C(=O)CSCC(=O)Nc2nc(-c3ccc(-c4ccccc4)cc3)cs2)CC1,100*,i,0.46,i,-10.3*,24.0%*,i,-0.868,-20.0,117.0*,0.147*
Cc1sc2ncnc(N3CCN(S(=O)(=O)c4ccc(Br)cc4)CC3)c2c1C,25*,i,0.08,i,-12.2*,30.0%*,i,-0.99,-23.0,115.7*,0.149*
O=C1CCCc2cc3c(cc21)CC1(C3)Cc2cc3c(cc2C1)C(=O)CCC3,25*,i,-0.08,i,-11.4*,20.0%*,i,-1.25,-10.5,139.7*,0.155*
CCOc1cc(CN2CCSCC2)ccc1O,i,i,0.57,i,i,.,.,.,.,.,.
CNC(=O)CS(=O)CC(=O)Nc1cc(OCCOC)c(Cl)cc1Cl (stereo not drawn),i,i,0.28,i,i,.,.,.,.,.,.
NS(=O)(=O)c1ccc(NC(=O)CN2CCN(S(=O)(=O)c3ccc(F)cc3)CC2)cc1,i,i,-0.04,i,i,.,.,.,.,.,.
